Source: PubChem BioAssay AID1159580 (chemical genetic matrix, 2015)
“And” between values parts separate entries of the source, which are not always exact repeats. Identical values can stand only once. About 2,000 (36%) of roughly 5,500 compounds were called active. Inconclusive results (about 18%) are left out. No stated cut-off is given here; in the data, active means normalized growth mostly below about 0.91 (no sharp cut-off); inconclusive means no clear call, values can overlap the other calls; inactive means mostly above about 0.92. The list shows a part of the results.

Test: chemical genetic growth profiling, strain panel (AID 1159580);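 further: tested at 20 µM; growth read once vehicle control cultures reached saturation at 30 °C; 1 = growth at the plate median or of vehicle wells; lower values mean less growth of the strain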
Conditions: S. cerevisiae deletion strains, growth OD

Measured: normalized growth

Cc1cc(OC(=O)c2c(C)cc(O)cc2O)cc(O)c1C(=O)O
inactive: locus YAL021C, strain ccr4, hits give low values 1.02 | locus YAL026C, strain drs2, hits give low values 0.991 | locus YAL030W, strain snc1, hits give low values 0.995 | locus YBL061C, strain skt5, hits give low values 0.973 | locus YBR009C, strain hhf1, hits give low values 0.991 | locus YBR021W, strain FUR4, hits give low values 1.01 | locus YBR023C, strain chs3, hits give low values 0.978 | locus YBR171W, strain sec66, hits give low values 0.988 | locus YBR229C, strain ROT2, hits give low values 1.01 | locus YBR231C, strain swc5, hits give low values 0.992 | locus YBR279W, strain paf1, hits give low values 0.997 | locus YCL011C, strain gbp2, hits give low values 0.991 | locus YCL016C, strain dcc1, hits give low values 0.992 | locus YCL029C, strain bik1, hits give low values 1 | locus YCL061C, strain MRC1, hits give low values 0.989 | locus YCL069W, strain vba3, hits give low values 0.998 | locus YCR088W, strain abp1, hits give low values 0.997 | locus YDL005C, strain med2, hits give low values 0.983 | locus YDL035C, strain GPR1, hits give low values 1 | locus YDL040C, strain nat1, hits give low values 0.98 | locus YDL074C, strain BRE1, hits give low values 0.999 | locus YDL101C, strain DUN1, hits give low values 1.01 | locus YDL134C, strain PPH21, hits give low values 0.99 | locus YDL185W, strain tfp1, hits give low values 1 | locus YDL192W, strain arf1, hits give low values 0.979 | locus YDR001C, strain nth1, hits give low values 1 | locus YDR069C, strain doa4, hits give low values 0.966 | locus YDR101C, strain arx1, hits give low values 0.977 | locus YDR137W, strain rgp1, hits give low values 0.985 | locus YDR159W, strain sac3, hits give low values 0.987 | locus YDR162C, strain NBP2, hits give low values 1.01 | locus YDR195W, strain ref2 0.962 | locus YDR297W, strain sur2, hits give low values 0.99 | locus YDR318W, strain mcm21, hits give low values 0.981 | locus YDR334W, strain swr1, hits give low values 0.987 | locus YDR335W, strain msn5, hits give low values 1.01 | locus YDR388W, hits give low values 1.02 | locus YDR392W, strain spt3, hits give low values 0.991 | locus YDR502C, strain sam2, hits give low values 0.979 | locus YEL003W, strain gim4, hits give low values 0.972 | locus YEL037C, strain rad23, hits give low values 1 | locus YEL061C, strain CIN8 (second series), hits give low values 0.993 | locus YEL061C, strain CIN8, hits give low values 1.01 | locus YER015W, strain faa2, hits give low values 0.986 | locus YER016W, strain bim1, hits give low values 0.993 | locus YER110C, hits give low values 1.01 | locus YER111C, strain swi4, hits give low values 0.974 | locus YER155C, strain BEM2 (second series), hits give low values 0.966 | locus YER155C, strain BEM2, hits give low values 1.02 | locus YER167W, strain BCK2, hits give low values 1.01 | locus YFR010W, strain ubp6, hits give low values 0.968 | locus YGL078C, strain dbp3, hits give low values 0.967 | locus YGL086W, strain mad1, hits give low values 0.972 | locus YGL167C, strain pmr1, hits give low values 0.972 | locus YGL173C, strain kem1, hits give low values 0.981 | locus YGL227W, strain vid30, hits give low values 0.996 | locus YGL240W, strain doc1, hits give low values 0.957 | locus YGL248W, strain PDE1, hits give low values 1 | locus YGL253W, strain hxk2, hits give low values 0.99 | locus YGR135W, strain pre9, hits give low values 0.973 | locus YGR252W, strain gcn5, hits give low values 0.935 | locus YHR013C, strain ard1, hits give low values 0.966 | locus YHR027C, strain rpn1, hits give low values 1.01 | locus YHR030C, strain SLT2, hits give low values 0.976 | locus YHR079C, strain IRE1 (second series), hits give low values 1 | locus YHR079C, strain IRE1, hits give low values 0.968 | locus YHR094C, strain hxt1, hits give low values 1.02 | locus YHR129C, strain ARP1, hits give low values 0.997 | locus YHR142W, strain chs7, hits give low values 1 | locus YHR200W, strain rpn10, hits give low values 0.985 | locus YIL066C, strain RNR3, hits give low values 1.01 | locus YIL073C, strain SPO22, hits give low values 1.01 | locus YIL125W, strain kgd1, hits give low values 0.995 | locus YIR030C, strain dcg1, hits give low values 1 | locus YJL092W, strain hpr5, hits give low values 0.989 | locus YJL095W, strain BCK1 (second series), hits give low values 0.986 | locus YJL095W, strain BCK1, hits give low values 0.991 and 0.996 | locus YJL115W, strain asf1, hits give low values 0.987 | locus YJL129C, strain trk1, hits give low values 0.983 | locus YJL134W, strain LCB3, hits give low values 1.02 | locus YJL154C, strain vps35, hits give low values 0.993 | locus YJL164C, strain tpk1, hits give low values 1.02 | locus YJL166W, strain qcr8, hits give low values 0.987 | locus YJL168C, strain set2, hits give low values 1 | locus YJL187C, strain SWE1 (second series), hits give low values 0.993 | locus YJL187C, strain SWE1, hits give low values 1 | locus YJR043C, strain POL32, hits give low values 1 | locus YJR066W, strain TOR1, hits give low values 0.894 | locus YJR075W, strain HOC1, hits give low values 1.01 | locus YKL009W, strain mrt4, hits give low values 0.991 | locus YKL068W, hits give low values 1.02 | locus YKL085W, strain MDH1 (second series), hits give low values 1 | locus YKL085W, strain MDH1, hits give low values 1 | locus YKL160W, strain elf1, hits give low values 1.02 | locus YKL190W, strain CNB1, hits give low values 1.01 | locus YKR001C, strain vps1, hits give low values 0.98 | locus YKR026C, strain gcn3, hits give low values 0.983 | locus YKR091W, strain srl3, hits give low values 0.992 | locus YLL001W, strain dnm1, hits give low values 1.01 | locus YLL026W, hits give low values 0.991 | locus YLL041C, strain sdh2, hits give low values 0.972 | locus YLR027C, strain aat2, hits give low values 0.99 | locus YLR039C, strain RIC1, hits give low values 0.914 | locus YLR058C, strain SHM2, hits give low values 0.992 | locus YLR102C, strain apc9, hits give low values 1.01 | locus YLR113W, strain HOG1, hits give low values 1.01 | locus YLR221C, strain rsa3, hits give low values 0.979 | locus YLR258W, strain gsy2, hits give low values 0.992 | locus YLR262C, strain YPT6 (second series), hits give low values 1.01 | locus YLR262C, strain YPT6, hits give low values 0.989 | locus YLR268W, strain sec22, hits give low values 0.983 | locus YLR320W, strain mms22, hits give low values 0.975 | locus YLR330W, strain CHS5, hits give low values 1.01 | locus YLR342W, strain FKS1 (second series), hits give low values 1.01 | locus YLR342W, strain FKS1, hits give low values 0.991 | locus YLR357W, strain rsc2, hits give low values 0.984 | locus YLR370C, strain arc18, hits give low values 0.978 | locus YLR371W, strain rom2, hits give low values 1 | locus YLR384C, strain iki3, hits give low values 0.963 | locus YLR418C, strain cdc73, hits give low values 0.951 | locus YML016C, strain PPZ1, hits give low values 1.01 | locus YML032C, strain rad52, hits give low values 0.979 | locus YML120C, strain ndi1, hits give low values 0.994 | locus YML124C, strain tub3, hits give low values 1 | locus YMR058W, strain fet3, hits give low values 0.99 | locus YMR078C, strain ctf18, hits give low values 1 | locus YMR125W, strain sto1, hits give low values 0.992 | locus YMR129W, hits give low values 0.996 | locus YMR205C, strain PFK2, hits give low values 1.03 | locus YMR223W, strain ubp8, hits give low values 0.975 | locus YMR231W, strain pep5, hits give low values 0.955 | locus YMR307W, strain GAS1, hits give low values 0.988 | locus YNL067W, strain RPL9B, hits give low values 1 | locus YNL071W, strain lat1, hits give low values 1.02 | locus YNL153C, strain GIM3, hits give low values 0.985 | locus YNL183C, strain NPR1, hits give low values 0.933 | locus YNL209W, strain ssb2, hits give low values 0.996 | locus YNL233W, strain BNI4, hits give low values 0.989 | locus YNL248C, strain rpa49, hits give low values 0.992 | locus YNL250W, strain rad50, hits give low values 1.03 | locus YNL271C, strain bni1, hits give low values 1.01 | locus YNL298W, strain CLA4, hits give low values 0.986 | locus YNL307C, strain MCK1, hits give low values 1 | locus YNL322C, strain KRE1 (second series), hits give low values 0.974 | locus YNL322C, strain KRE1, hits give low values 0.986 | locus YNR049C, strain mso1, hits give low values 0.975 | locus YNR052C, strain pop2, hits give low values 0.978 | locus YOL006C, strain TOP1, hits give low values 1.08 | locus YOL012C, strain htz1 1.01 | locus YOL147C, strain pex11, hits give low values 1.01 | locus YOR001W, strain rrp6, hits give low values 0.96 | locus YOR061W, strain CKA2, hits give low values 1.01 | locus YOR069W, strain VPS5, hits give low values 1.01 | locus YOR070C, strain gyp1, hits give low values 1 | locus YOR080W, strain dia2, hits give low values 0.975 | locus YOR083W, strain WHI5, hits give low values 1.03 | locus YOR106W, strain vam3, hits give low values 1.03 | locus YOR136W, strain idh2, hits give low values 1.01 | locus YOR144C, strain elg1, hits give low values 1.01 | locus YOR184W, strain ser1, hits give low values 0.973 | locus YOR231W, strain MKK1, hits give low values 0.974 | locus YOR265W, strain rbl2, hits give low values 0.991 | locus YOR270C, strain vph1, hits give low values 0.99 | locus YOR290C, strain snf2, hits give low values 0.969 | locus YOR316C, strain cot1, hits give low values 1.01 | locus YPL051W, strain arl3, hits give low values 0.993 | locus YPL078C, strain atp4, hits give low values 1.03 | locus YPL106C, strain sse1, hits give low values 0.99 | locus YPL240C, strain hsp82, hits give low values 0.974 | locus YPL241C, strain CIN2, hits give low values 1.02 | locus YPL256C, strain CLN2, hits give low values 1.01 | locus YPR119W, strain clb2, hits give low values 1.01 | locus YPR141C, strain kar3, hits give low values 1.02 | locus YPR163C, strain tif3, hits give low values 0.983 | locus YPR167C, strain met16, hits give low values 0.976 | strain wtn01, hits give low values 0.978
